# High-throughput results as filed in PubChem BioAssay.
# The list is not random: actives were taken first. Their share in the collection is about 10%.
# Luciferase inh: inhibitors of firefly (Photinus pyralis) luciferase. P08659. purified P. pyralis luciferase, luminescence, biochemical. Potency, µM (top dose mostly 115 µM), most hits filed as inhibitors. actives 2.5% (n = 76,000); note: nearly all actives have a fitted effect of over 65% in size
#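 Inhibitors were tested against purified firefly luciferase in a biochemical, low-substrate format (both substrates at 10uM) and luminescence measured with a CCD imager.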
# HEK293 tox: cytotoxic compounds in HEK 293 cells | HEK 293 viability, ATP luminescence (CellTiter-Glo), 48-72 h | Potency, µM (series often up to 115 µM), without a hit: top-dose activity change, negative = cytotoxicity, usual class: inhibitors | actives 6.6% (n = 94,000); note: nearly all actives have a fitted effect of over 60% in size
#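 Pintool-delivered compounds were incubated with HEK 293 cells (250 cells/well) at 37 degree Celsius for 48 or 72 hr. ATP-dependent luminescence (CellTiter-Glo) then reported remaining viable cells.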
# GPT2 inhibitor: inhibitors of human GPT2 alanine aminotransferase; Recombinant GPT2, coupled pyruvate oxidase/HRP Amplex Red fluorescence; Potency, µM (top dose mostly 57.7 µM), inactives show at the highest dose activity change, negative = inhibition, hits mostly inhibitors; actives 0.25% (n = 100,000); AID 1671188; note: nearly all actives have a fitted effect of over 60% in size
# Target sequence (Q8TD30 whole entry, looked up): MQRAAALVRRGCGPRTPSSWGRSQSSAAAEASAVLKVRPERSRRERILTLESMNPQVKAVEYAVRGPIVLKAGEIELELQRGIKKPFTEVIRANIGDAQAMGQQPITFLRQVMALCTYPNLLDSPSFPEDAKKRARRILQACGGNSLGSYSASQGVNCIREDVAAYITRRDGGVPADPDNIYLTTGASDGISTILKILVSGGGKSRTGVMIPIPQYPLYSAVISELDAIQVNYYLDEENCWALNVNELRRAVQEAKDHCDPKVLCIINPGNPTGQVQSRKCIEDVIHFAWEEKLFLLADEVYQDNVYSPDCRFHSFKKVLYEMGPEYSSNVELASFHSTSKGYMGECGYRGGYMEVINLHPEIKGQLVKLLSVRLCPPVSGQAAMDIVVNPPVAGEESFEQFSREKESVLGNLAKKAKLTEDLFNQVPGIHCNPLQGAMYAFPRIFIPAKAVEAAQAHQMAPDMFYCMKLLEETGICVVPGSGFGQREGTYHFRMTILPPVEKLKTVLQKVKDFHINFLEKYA
#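 Recombinant GPT2 (10ng/uL) with 250uM a-KG and 2mM L-alanine, 30 min at room temperature, in HEPES pH 7.5 buffer. Pyruvate detected by pyruvate oxidase/HRP/Amplex Red fluorescence after 30 min in the dark; AOA (50uM) as positive control.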
# hNpr1 antagonist: antagonists of human natriuretic peptide receptor Npr1. actives 1.6% (n = 76,000). Potency, µM (top dose mostly 46.3 µM), inactives show at the top dose activity change, negative = inhibition, actives largely listed as inhibitors. P16066. HEK293 hNpr1 GloSensor cGMP, ANP-stimulated luminescence; calls by dose curve; note: nearly all actives have a fitted effect of over 60% in size
#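 Compound pre-incubated 30 min at room temperature on GloSensor-loaded HEK293 cells stably carrying hNpr1 and the pGS-40F cGMP biosensor. Stimulation uses hNppA at 0.1 nM final; luminescence is taken at baseline and 20 min post-agonist.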
# NIH3T3 tox: NIH 3T3 cell cytotoxicity | NIH 3T3 viability, CellTiter-Glo ATP luminescence, 48-72 h | actives 4.3% (n = 94,000) | Potency, µM (highest dose often 96.7 µM), for the others: at the highest dose activity change, negative = cytotoxicity, hits mostly inhibitors; note: nearly all actives have a fitted effect of over 55% in size
#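 Luminescent ATP readout (CellTiter-Glo, 10 min RT) after 48 or 72 hr compound exposure of NIH 3T3 cells seeded at 400 cells/well in 1536-well format; quantitative HTS.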
# Starred values were filed as active, the others as inactive; i = inactive; ? = inconclusive; . = not tested or not shown; [ ] = another dose, or the depositor's remark. Unless noted, calls come from the whole dose curve; as a rule, active = well fitted curve in the direction sought with a large enough effect; inconclusive = small, poorly fitted or top-dose-only effect, or another doubt; inactive = no such curve, though single readings can be large; an effect the other way counts as inactive or inconclusive. % is set by controls: 0 for no effect and ±100 for the full control effect; potency is the fitted concentration of half-maximal effect.
SMILES,Luciferase inh,HEK293 tox,GPT2 inhibitor,hNpr1 antagonist,NIH3T3 tox
Cc1noc(C)c1-c1cc2c(cc(C)n2CCN(C)C)c(-c2ccnn2C)n1,i,?,-41%[88.5 µM],-14%[70.6 µM],45µM*
CCN(CC)C(=O)C(C)[C@@H]1CC[C@@]2(C)Cc3sc(NC(=O)C4CC4)nc3[C@@H](C)[C@@H]2[C@H]1O (some centres undefined),i,-5%,0%,-7%,-19%
O=C(NC1CCN(c2nccc(Nc3ccccc3F)n2)CC1)c1ccc(F)cc1,.,?,i,.,35µM*
COC(=O)CNC(=O)c1cc(-c2ccc(Cl)nc2)nc2c1cnn2C,.,-4%,i,.,32µM*
O=C(Nc1ccc2c(c1)OCO2)C1CN(S(=O)(=O)c2cccnc2)CC12CCCCC2 (centres undefined),40µM*,-30%,2%,-3%,-27%
O=C(NCc1ccccc1)c1ccc2nnc(-c3cc(C(F)(F)F)cc(C(F)(F)F)c3)n2c1,.,40µM*,4%,.,?
CN(C)C(=O)c1cc(-c2ccccc2S(C)(=O)=O)c2cccn2n1,.,-12%,-18%,.,-16%
CN(Cc1ccccc1)Cc1nnc(C(=O)N2CCC[C@@H]2c2ccc(Br)cc2)n1Cc1ccccc1,i,32µM*,4%,-20%,18µM*
Cc1cccc(-c2cccc(CN3CCC(NC(=O)NC(C)C)CC3)c2)c1,.,?,i,.,?
O=C1CN(Cc2ccc(-c3ccsc3)cc2)CCN1c1cc(Cl)ncn1,i,35µM*,0%,?,?
C#CCN[C@H]1C[C@@H]2c3[nH]c4ccccc4c3C[C@@H](C(=O)OC)N2[C@H](c2ccc(F)cc2)C1,i,28µM*,1%[88.5 µM],-2%[70.6 µM],?
O=C(NCC1CCCCC1)c1nc2sccn2c1-c1ccccc1,.,?,i,.,28µM*
O=C(Nc1cc(-c2ccncc2)nn1-c1ccccc1)c1ccc(C(F)(F)F)cc1,.,?,2%,.,32µM*
Cc1cc(Cn2cc3c4c(cccc42)[C@H](CC(C)C)N[C@H](C(=O)NCc2nccs2)C3)no1,i,22µM*,i,-3%,?
Cc1nn(C)c(C)c1S(=O)(=O)N1CCC2(CC1)c1[nH]c3ccccc3c1CCN2C,i,89µM*,2%,3%,-18%
COc1ccc(NC(=O)CN2C(=O)COc3ccc(C(=O)COc4cccc(F)c4)cc32)cc1,i,-50%,2%,-1%,40µM*
O=C(NCCCc1ccccc1)C1CCN(Cc2ccccc2-c2ccccc2F)CC1,.,22µM*,.,.,?
O=C(NCc1ccc2c(c1)OCO2)C1CCCN(c2nc3ncccc3o2)C1 (centres undefined),i,i,i,16%,i
O=C(NC1CC1)c1ccc2c(c1)OCCN(c1cccc(OC(F)(F)F)c1)C2,i,?,i,?,?
COCCNC(=O)c1nc2sccn2c1-c1ccc(C(F)(F)F)cc1,.,-27%,-15%,.,?
Cc1cc(C)cc(NC2=N[C@H]3[C@@H](O)[C@H](O)C[C@H](C(=O)N4CCC(C(N)=O)CC4)[C@H]3S2)c1,i,-3%,i,5%,-6%
O=C(NCCCc1ccccc1)c1nc2sccn2c1-c1ccc(C(F)(F)F)cc1,.,?,2%,.,?
COc1ncc(-c2n[nH]c3c2CC(=O)N(Cc2ccccc2)C3)cn1,i,?,i,1%[70.6 µM],25µM*
COc1ccc(C(=O)N2C[C@@H](F)C[C@H]2C(=O)N2CCCCC2)cc1,i,0%,-11%,9%,i
COc1ccc(F)cc1-c1cccc(C(=O)NCCNC(C)=O)c1,.,-25%[172 µM],2%[88.5 µM],.,?
CCCCNC(=O)c1ccc(CN2C(=O)NC3(CCS(=O)(=O)CC3)C2=O)cc1,i,5%,-5%,0%,2%
CCc1ccccc1NC(=O)N1c2ccccc2CC1c1nc(C2CC2)no1 (centres undefined),i,?,i,3%,?
